Read-out in experiment [1]: Monokine induced gamma interferon (MIG), CXCL9 (gene 4283)
The experiment is described as follows: BSK_BE3C_MIG: BioMAP Diversity Plus: BE3C Assay for Monokine induced gamma interferon (MIG) Biomarker Activity (AID 2283035). The settings on record: primary human bronchial epithelial cells; actives raise or lower the signal. Summed up: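 Primary human bronchial epithelial cells treated for 24 h; MIG levels measured by ELISA, fitted bidirectionally versus DMSO. Parallel SRB total-protein staining assessed cytotoxicity.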

Read-out in experiment [2]: Transforming growth factor beta 1 (TGFb1), TGFB1 (gene 7040)
Nature of the experiment: BSK_BE3C_TGFb1: BioMAP Diversity Plus: BE3C Assay for Transforming growth factor beta 1 (TGFb1) Biomarker Activity (AID 2283036;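 as to outcome: TGF-b1 protein level measured by ELISA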). The settings on record: primary human bronchial epithelial cells; actives raise or lower the signal. Summed up:
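In this human primary bronchial epithelial system, an ELISA quantified TGF-b1 one day after dosing. Endpoint changes in either direction were fitted relative to DMSO.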

Read-out in experiment [3]: Plasminogen activator inhibitor-1 (PAI1), SERPINE1 (gene 5054)
Nature of the experiment: BSK_BE3C_PAI1: BioMAP Diversity Plus: BE3C Assay for Plasminogen activator inhibitor-1 (PAI1) Biomarker Activity (AID 2283037). The conditions noted are these: primary human bronchial epithelial cells; actives raise or lower the signal. Summed up: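 PAI-1 biomarker levels in treated human bronchial epithelial cells are determined by ELISA at 24 h. Both increases and decreases relative to DMSO are fitted.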

Read-out in experiment [4]: urokinase plasminogen activator (uPA), PLAU (gene 5328)
The experiment is described as follows: BSK_BE3C_uPA: BioMAP Diversity Plus: BE3C Assay for urokinase plasminogen activator (uPA) Biomarker Activity (AID 2283038).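 As to outcome: uPA protein level quantified by ELISA in cell cultures; uPA read one day after compound addition.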 The settings on record: primary human bronchial epithelial cells; actives raise or lower the signal. The essentials:
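Measured by ELISA: uPA from human primary bronchial epithelial cells 24 h after chemical treatment. Values derive from bidirectional curve fitting with DMSO serving as negative control. Total protein by SRB staining in parallel wells flagged overt cytotoxicity.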

Read-out in experiment [5]: Urokinase-type plasminogen activator receptor (uPAR), PLAUR (gene 5329)
Nature of the experiment: BSK_BE3C_uPAR: BioMAP Diversity Plus: BE3C Assay for Urokinase-type plasminogen activator receptor (uPAR) Biomarker Activity (AID 2283039).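 As to outcome: cells exposed to compound for one day before measurement.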 The conditions noted are these: primary human bronchial epithelial cells; actives raise or lower the signal. The essentials: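 A uPAR ELISA serves as the readout, taken 24 h after treating primary human bronchial epithelial cells. Responses in either direction are fitted against DMSO, which defines baseline activity.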

Read-out in experiment [6]: Interleukin-6 (IL6), IL6 (gene 3569)
The experiment is described as follows: BSK_CASM3C_IL6: BioMAP Diversity Plus: CASM3C Assay for Interleukin-6 (IL6) Biomarker Activity for (AID 2283040). The settings on record: primary human coronary artery smooth muscle cells; actives raise or lower the signal.

Read-out in experiment [7]: Tissue plasminogen activator (tPA), PLAT (gene 5327)
Nature of the experiment: BSK_BE3C_tPA: BioMAP Diversity Plus: BE3C Assay for Tissue plasminogen activator (tPA) Biomarker Activity (AID 2283041).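 As to outcome: tPA level quantified by ELISA one day after compound addition.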 The settings on record: primary human bronchial epithelial cells; actives raise or lower the signal. Summed up:
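Bidirectional curve fitting relative to DMSO defined activity, with tPA detected by ELISA in chemically treated human bronchial epithelial primary cells at 24 hours.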

Read-out in experiment [8]: Interleukin-8 (IL8), CXCL8 (gene 3576)
Nature of the experiment: BSK_CASM3C_IL8: BioMAP Diversity Plus: CASM3C Assay for Interleukin-8 (IL8) Biomarker Activity (AID 2283042).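 Also: IL-8 protein level quantified by ELISA.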 The settings on record: primary human coronary artery smooth muscle cells; actives raise or lower the signal.

Read-out in experiment [9]: Human Leukocyte Antigen - DR isotype (HLADR), HLA-DRA (gene 3122)
The experiment is described as follows: BSK_CASM3C_HLADR: BioMAP Diversity Plus: CASM3C Assay for Human Leukocyte Antigen - DR isotype (HLADR) Biomarker Activity (AID 2283043).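 Also: cell-surface HLA-DR protein level quantified by ELISA.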 The conditions noted are these: primary human coronary artery smooth muscle cells; actives raise or lower the signal.

Read-out in experiment [10]: Macrophage colony-stimulating factor (MCSF), CSF1 (gene 1435)
The experiment is described as follows: BSK_CASM3C_MCSF: BioMAP Diversity Plus: CASM3C Assay for Macrophage colony-stimulating factor (MCSF) Biomarker Activity (AID 2283044).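 Also: M-CSF protein amount quantified by ELISA after 24 h exposure.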 The settings on record: primary human coronary artery smooth muscle cells; actives raise or lower the signal.

Activity calls are given as the source filed them. The calls were made as follows: active = hit-call score of the fitted dose curve at least 0.9, where 1 is the maximum; inactive = score below 0.9.

As a reminder, the AC50 is the concentration at which the activity in the assay is half-maximal.

For the compound `CCCCCCC(CCCCCCCCCCC(=O)OCC(COC(C)=O)OC(C)=O)OC(C)=O` (stereo unspecified), the AC50 in [1] is 13.7 µM (active); in [2], 7.57 µM (active); in experiment [3], 7.39 µM (active); in experiment [4], 13.2 µM (active); in experiment [7], 3.58 µM (active). In addition, the outcome in experiment [5], in experiment [6], in experiment [8], in experiment [9] and in experiment [10] was inactive.
For the compound `Oc1ccccc1O`, the result in [1], in experiment [2], in experiment [3], in experiment [4], in experiment [5] and in experiment [6] was inactive. In addition, the outcome in experiment [7] and in experiment [8] was inactive. Moreover, the AC50 was 10.4 µM (active) in [9] and 3.97 µM (active) in [10].
For the compound `O=C(O)CC(O)(CC(=O)O)C(=O)O`, the outcome in [1], in experiment [2], in experiment [3], in experiment [4], in [5] and in experiment [6] was inactive. Moreover, the result in experiment [7], in experiment [8], in [9] and in experiment [10] was inactive.
With `CC(C)c1cccc(C(C)C)c1`, the result in experiment [1], in experiment [2], in experiment [3], in experiment [4], in [5] and in experiment [6] was inactive. The result in [7], in [8], in experiment [9] and in [10] was inactive.
`COC(=O)CCCC(=O)OC`: the result in experiment [1], in experiment [2], in [3], in experiment [4], in experiment [5] and in experiment [6] was inactive. Also, the outcome in experiment [7], in experiment [8], in experiment [9] and in experiment [10] was inactive.
For the compound `C#CC(O)C(CC)CCCC` (stereo unspecified), the outcome in experiment [1], in experiment [2], in experiment [3], in experiment [4], in [5] and in [6] was inactive. For the same compound, the outcome in experiment [7], in experiment [8], in [9] and in experiment [10] was inactive.
With `CN(C)C(=O)NC1(c2ccccc2)CCN(CCC[C@]2(c3ccc(Cl)c(Cl)c3)CCCN(C(=O)c3ccccc3)C2)CC1`, the outcome in experiment [1], in experiment [2], in experiment [3], in experiment [4], in experiment [5] and in [6] was inactive. Besides, the outcome in experiment [7], in experiment [8], in [9] and in [10] was inactive.
For the compound `Cc1ccc(-c2cc(C(F)(F)F)nn2-c2ccc(S(N)(=O)=O)cc2)cc1`, the half-maximal activity concentration (AC50) in [1] was 39.1 µM (active); in experiment [2], 20 µM (active); in experiment [3], 36.6 µM (active); in [4] it was 35.9 µM (active); in [5], 31.6 µM (active); in experiment [6], 32.9 µM (active). Also, the AC50 is 18.6 µM (active) in experiment [7], 32.7 µM (active) in [8] and 32.4 µM (active) in experiment [9].
Regarding `CC1(C)C(=O)NC(=O)N1CO`, the result in experiment [1], in [2], in experiment [3], in experiment [4], in experiment [5] and in experiment [6] was inactive. The outcome in experiment [7], in experiment [8], in experiment [9] and in experiment [10] was inactive.
For the compound `NC(=Nc1ccccc1)Nc1ccccc1`, the outcome in experiment [1], in experiment [2], in experiment [3], in [4], in experiment [5] and in experiment [6] was inactive. Moreover, the outcome in experiment [7], in experiment [8] and in [9] was inactive. Further, in [10], the half-maximal activity concentration (AC50) was 3.97 µM (active).
Regarding `CCc1cc(C2=C(C(=O)O)N(c3ccccc3C(F)(F)F)S(=O)(=O)c3ccccc32)cc2c1OCO2`, the result in experiment [2], in [3], in [4], in experiment [5], in experiment [6] and in experiment [7] was inactive. The result in [8] was inactive. For the same compound, the half-maximal activity concentration (AC50) was 9.8 µM (active) in experiment [9] and 19.8 µM (active) in [10].
Regarding `Oc1ccc(O)cc1`, the outcome in experiment [1], in experiment [2], in [3], in experiment [5], in experiment [6] and in experiment [7] was inactive. Further, in [8], the result was inactive. In addition, the AC50 in experiment [4] is 7.83 µM (active); in [9], 9.58 µM (active); in experiment [10] it was 15.1 µM (active).
On to `C/C=C/c1ccc(OC)cc1`, for which the result in experiment [1], in [2], in experiment [3], in [4], in experiment [5] and in [6] was inactive. Besides, the result in [7], in experiment [8], in experiment [9] and in experiment [10] was inactive.
Take `O=C(O)CN(CC(=O)O)CC(=O)O`: the outcome in experiment [2], in [3], in experiment [4], in experiment [5], in [6] and in experiment [7] was inactive. In addition, the result in experiment [8], in experiment [9] and in experiment [10] was inactive.
As to `Cc1occc(=O)c1O`, the outcome in [1], in experiment [2], in [3], in [4], in experiment [5] and in experiment [6] was inactive. Also, the outcome in experiment [7], in [8], in experiment [9] and in experiment [10] was inactive.
Consider `CCCCC(CC)COC(=O)CCCCCCCC(=O)OCC(CC)CCCC` (stereo unspecified), for which the outcome in experiment [1], in [2], in experiment [3], in [4], in experiment [5] and in [6] was inactive. In addition, the result in [7], in experiment [8], in experiment [9] and in experiment [10] was inactive.
For `OCC(O)CO`, the outcome in [2], in experiment [3], in [4], in experiment [5], in [6] and in [7] was inactive. The result in experiment [8], in experiment [9] and in [10] was inactive.
For the compound `Nc1nc(Cl)nc2c1ncn2[C@H]1C[C@H](O)[C@@H](CO)O1`, the outcome in experiment [1], in experiment [2], in experiment [3], in experiment [4], in experiment [5] and in [6] was inactive. Also, the outcome in experiment [7], in [8], in experiment [9] and in [10] was inactive.
As for `O=C(N[C@@H](c1ccccc1)[C@@H]1CCCCN1)c1cccc(C(F)(F)F)c1Cl`, the concentration at half-maximal activity (AC50) was 34.7 µM (active) in experiment [1]; 36.7 µM (active) in experiment [2]; 32.4 µM (active) in [3]; 28.7 µM (active) in experiment [4]; 33.3 µM (active) in experiment [5]; 24 µM (active) in experiment [7]. The outcome in [6], in experiment [8], in experiment [9] and in experiment [10] was inactive.
As for `CCCCC(CC)COP(=O)(OCC(CC)CCCC)OCC(CC)CCCC` (stereo unspecified), the outcome in [1], in experiment [2], in [3], in experiment [4], in experiment [5] and in [6] was inactive. The outcome in experiment [7], in experiment [8], in experiment [9] and in experiment [10] was inactive.
Take `Cc1cc(SC2=C(O)C[C@@](CCc3ccc(N)cc3)(C(C)C)OC2=O)c(C(C)(C)C)cc1CO`: the result in experiment [1], in experiment [2], in [3], in experiment [4], in experiment [5] and in [6] was inactive. Also, the outcome in [7], in experiment [8], in [9] and in [10] was inactive.
Take `O=C(O)c1cccnc1`: the outcome in experiment [1], in experiment [2], in [3], in experiment [4], in [5] and in experiment [6] was inactive. In addition, the result in experiment [7], in experiment [8], in [9] and in [10] was inactive.

The values are drawn from PubChem BioAssay (EPA / NIEHS).
